Data on 89 compounds can be found in PubChem BioAssay AID652067 (The Scripps Research Institute Molecular Screening Center, 2013).

Out of some 370,000 compounds screened, about 5,400 (1.5%) were called active. The sample holds actives, similar compounds and a random draw of the others, so the mix is not that of the screen. Values without a mark were called inactive.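 The calls were made as follows: active = activation above the mean of all tested compounds plus 3 SD (cut at about 5.5% in these data); inactive = the rest.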

The subject of the assay is DAF-12 nuclear receptor (Haemonchus contortus). The experiment in a line: hcDAF-12 driven luciferase reporter activation – cell-based, luminescence, HEK293, lit1-tk-luc reporter, primary screen (AID 652067).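 Also: 100% = response to 3 µM Δ7-dafachronic acid high control.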 The conditions noted are these: HEK293 hcDAF-12 lit1-tk-luc reporter, at 6.8 µM, stronger effect = higher value, 0% DMSO, 100% Δ7-dafachronic acid.
With `Cc1ccc(O)c(NC(=O)c2cc(-c3ccco3)on2)c1`, the activation is 0.32%.

Take `COc1cc(SC)ccc1C(=O)Nc1cc(C)ccn1`: the activation is 9.16% (active).

As for `c1ccc(-c2cc(-c3ccccc3)[nH]n2)cc1`, the activation was 11.7% (active).

Consider `Cc1cccc(NC(=O)c2cc3c(C)nn(-c4ccccc4)c3s2)c1`, for which the activation was -3.69%.

Consider `Cc1cc(=O)[nH]c(SCC(=O)Nc2ccc(F)cc2F)n1`, for which the activation is -0.74%.

Take `Cc1nc2ccc(NC(=O)C(F)(F)F)cc2o1`: the activation is 0.11%.

In the case of `N#Cc1ccccc1NC(=O)COc1c(Br)cc(Br)c2cccnc12`, the activation was 5.88% (active).

On to `COc1ccc(C(=O)O/N=C(\N)c2ccccn2)cc1[N+](=O)[O-]`, for which the activation was 6.36% (active).

For the compound `Cc1cc2c(C)nc(N/N=C/c3ccccc3)nc2o1`, the activation was -0.61%.

`COc1ccc(OC)c(NC(=O)Cn2c(=O)oc3ccccc32)c1`: the activation is -1.37%.

On to `Cc1csc(NC(=O)Nc2ccccc2[N+](=O)[O-])n1`, for which the activation is 13.9% (active).

In the case of `O=C(Cn1c(-c2cncs2)nc2ccccc21)NC1CCCC1`, the activation is -0.67%.

As for `CC(Sc1ncnc2c1cnn2-c1ccccc1)C(=O)Nc1ccc(N2CCOCC2)cc1` (centres undefined), the activation is 1.44%.

As to `CC(=O)c1ccc(NC(=O)Cn2c(=O)oc3ccccc32)cc1`, the activation is -1.53%.

`Cc1cc(C)cc(NC(=O)C(OC(=O)c2ccc(O)cc2)c2ccccc2)c1` (centres undefined): the activation was 2.07%.

As for `C=CCN=C1NC(c2ccccc2)C(C(=O)OC)=C(C)N1Cc1ccc(C(F)(F)F)cc1` (centres undefined), the activation is 0.87%.

Regarding `COC(=O)CC1CCc2cc(C)cc(C(CC(C)C)NC(=O)[C@H](CC(C)C)NC(=O)OCc3ccccc3)c2O1` (some centres undefined), the activation was -1.44%.

Regarding `c1ccc(-c2csc(N3CCc4ccccc4C3)n2)cc1`, the activation is 1.49%.

In the case of `O=C(COC(=O)c1ccccn1)NNC(=O)c1ccc(Br)cc1`, the activation was -2.22%.

For `O=C(/C=C/c1ccccc1[N+](=O)[O-])OCC(=O)N1CCCC1`, the activation is 3.54%.

As to `COc1ccnc(C(=O)N2CCC(Oc3cccnc3)CC2)c1`, the activation was -0.13%.

Regarding `O=C(Nc1ccn(Cc2ccccc2)n1)c1n[nH]c([N+](=O)[O-])c1Cl`, the activation is 5.98% (active).

With `CC(CC(=O)Nc1ccccc1)n1ccnc1` (centres undefined), the activation was 5.72% (active).

As for `CC(=O)c1ccc(S(=O)(=O)NCC2CCN(C(=O)C(=O)c3cccs3)CC2)cc1`, the activation is -1.54%.

On to `COc1cccc(C(NC(C)=O)c2nc(-c3cnc4ccccc4c3)cs2)c1` (centres undefined), for which the activation is -2.08%.

As to `CC(C)(C)NC(=O)C(c1ccncc1)N(C(=O)CNC(=O)c1ccco1)c1ccc2c(c1)OCO2` (centres undefined), the activation is 6.8% (active).

`COc1cc(SC)ccc1C(=O)Nc1nc(C)cs1`: the activation is -4.3%.

Take `CN1C(=O)/C(=C\c2cc(Br)cs2)c2ccccc21`: the activation was 6.07% (active).

For the compound `Cn1c(SCc2nc3ccccc3s2)nnc1-c1ccc2c(c1)OCO2`, the activation is 3.52%.

Take `O=C(c1cc2ccccc2o1)N1CCN(Cc2ccccc2)CC1`: the activation was -2.1%.

For the compound `C(=N\Nc1ccc2ccccc2n1)/c1ccc2c(c1)OCO2`, the activation is 7.26% (active).

Regarding `Cc1[nH]c2ccccc2c1CC(=O)Nc1ccc(Nc2cccnc2)c(-c2cccc(Cl)c2)c1`, the activation is 1.03%.

Turning to `O=C(c1ccncc1)N1CC[C@H]2[C@H](CCCN2Cc2ccc(F)cc2)C1`, the activation is -1.38%.

For `O=C(Nc1ccc([N+](=O)[O-])cc1)OCCc1ccccn1`, the activation is 1.17%.

Regarding `COc1cc(/C=C/C(=O)n2cnc3ccccc32)cc(OC)c1OC`, the activation was 0.33%.

Consider `COc1ccc(CN2C(=O)N3Cc4cc(OC)ccc4C3CS2(=O)=O)cc1` (centres undefined), for which the activation was -4.29%.

For `Cc1cccc(NS(=O)(=O)c2cccc(C(=O)NNC(=O)c3ccccc3O)c2)c1`, the activation was -2.63%.

As to `C=CCN(Cc1ccc2c(c1)OCO2)C(C#CC1CC1)C(C)(C)C` (centres undefined), the activation is -0.69%.

Take `Cc1cc(OC(=O)NCCc2ccc(F)cc2)ccc1F`: the activation was -1.94%.

For `Cc1c(NC(=S)NCc2ccc(F)cc2)cccc1[N+](=O)[O-]`, the activation was -2.35%.

Consider `COc1ccc(CSc2nnc(SCC(=O)Nc3ccccc3C(F)(F)F)s2)cc1`, for which the activation was -0.61%.

Take `COc1ccc(C2CC(c3cccs3)=Nc3ccccc3S2)cc1OC` (centres undefined): the activation is 7.77% (active).

On to `O=C(NCCCn1ccnc1)c1cc(-c2ccccc2)on1`, for which the activation is 6.25% (active).

Consider `NC(=S)NN=Cc1ccc(OC(=O)COc2cc(Cl)c(Cl)cc2Cl)cn1`, for which the activation was -1.62%.

Turning to `COC(=O)C1(S(=O)(=O)C2(C(=O)OC)CCCC2)CCCC1`, the activation is -1.17%.

Take `O=S1(=O)c2ccc(Br)cc2-n2nncc2CN1Cc1cccc(Cl)c1`: the activation was 0.57%.

Take `CC(=O)Nc1cccc(C(=O)OCC(=O)c2ccc3c(c2)OCO3)c1`: the activation is 8.29% (active).

`CCc1ccccc1NC(=O)NCCN1CCCCC1`: the activation was -0.86%.

For the compound `COCCN(CCOC)S(=O)(=O)c1ccc(C(=O)Nc2nc3c(s2)CCc2ccccc2-3)cc1`, the activation was -3.08%.

In the case of `COc1ccc2nc3n(c(=O)c2c1)-c1ccc(Cl)cc1C(=O)NC3Cc1ccccc1` (centres undefined), the activation was -2.8%.

Take `CCOC(=O)C1CSCCS(=O)(=O)N1Cc1ccc(Cl)cc1` (centres undefined): the activation is -2.38%.

Turning to `O=C(CC1SCCNC1=O)Nc1ccc(Cl)cc1` (centres undefined), the activation was 1.04%.

As to `O=C(Nc1ccccc1N1CCN(C(=O)c2ccccc2)CC1)c1ccco1`, the activation was -1.91%.

Take `CN1C(=O)C(Br)(Br)CC1c1cccnc1` (centres undefined): the activation was 0.36%.

`CCOC(=O)C1CCN(C(=O)CSc2cc(=O)n(C)c3ccccc23)CC1`: the activation is 5.88% (active).

With `COC(=O)c1ccc(CNC(=O)c2ccc3oc(C(C)C)nc3c2)cc1`, the activation is 0.43%.

For the compound `CCNC(=O)COC(=O)/C=C/c1c(C)nn(Cc2cccc(OC)c2)c1Cl`, the activation is 0.11%.

With `COC(=O)C1CN(CC(C)C)CCS(=O)(=O)N1Cc1ccc(F)cc1` (centres undefined), the activation is -1.55%.

`CN[C@H]1C[C@H]2c3[nH]c4c(-c5ccccc5)cccc4c3CCN2C(=O)[C@H]1[C@H](C)O`: the activation was 0.81%.

In the case of `Cc1ccc(Cn2cc(COC(=O)N(C)Cc3ccccc3)nn2)cc1`, the activation was -1.15%.

Turning to `CN(C)CC(=O)N[C@@H]1C[C@@H]2O[C@H](CO)CC[C@@H]2O[C@@H]1CCc1ccc(C#Cc2ccccc2)cc1`, the activation was -2.47%.

As to `Nc1cc(=O)c2[nH]cnc2[nH]1`, the activation is -0.07%.

With `CCOC(=O)c1c(NC(=O)C2(C)Cc3ccccc3C(=O)O2)sc2c1CCCC2` (centres undefined), the activation is -3.38%.

In the case of `CC1=C(C)CC(C(=O)NC(C)CCc2ccccc2)C(C(=O)O)C1` (centres undefined), the activation was -2.02%.

As to `CC(=O)C1C(c2ccc(Cl)cc2)c2c(n[nH]c2C)CC1(C)O` (centres undefined), the activation was -0.09%.

For `O=S1(=O)c2c(NCc3ccco3)cccc2Oc2ccccc2CN1Cc1cn(Cc2cccc(C(F)(F)F)c2)nn1`, the activation is -2.46%.

As for `COC(C(=O)Nc1ccc(S(=O)(=O)Nc2ccc(C)c(C)c2)cc1)c1ccccc1` (centres undefined), the activation is 0.37%.

Regarding `CN1C(=O)/C(=N/OC(=O)c2ccccc2Br)c2ccccc21`, the activation was -0.66%.

Regarding `Cn1c(SCC(=O)c2cccs2)nnc1-c1ccco1`, the activation was 0.02%.

On to `O=C(Cn1ccc([N+](=O)[O-])n1)NCc1cccs1`, for which the activation was 10.1% (active).

Turning to `Cc1ccc(N(C(=O)CNC(=O)c2ccco2)C(C(=O)NC2CCCC2)c2ccncc2)cc1` (centres undefined), the activation was 0.7%.

As to `Cc1ccc(C)c(NC(=O)CCS(=O)(=O)c2ccccc2)c1`, the activation is -3.65%.

Consider `O=[N+]([O-])c1cc(Br)c(O)c(/C=N/Nc2nc3ccccc3s2)c1`, for which the activation was 5.75% (active).

Regarding `O=C(O)c1ccccc1-c1ccccc1C(=O)Nc1cccc2ccccc12`, the activation was 5.93% (active).

As for `COc1ccc(SSc2ccc(OC)cc2C(=O)O)c(C(=O)O)c1`, the activation is 0.58%.

Turning to `O=C(NC(=S)Nc1cccc2c(O)cccc12)c1cccc(Br)c1`, the activation was 1.98%.

Turning to `CC(=O)N1CCc2cc(S(=O)(=O)NCCC(=O)N3CCCC3)ccc21`, the activation is 1.64%.

Take `COc1cccc(-n2nc(C(=O)N3CCN(Cc4ccccc4)CC3)c3ccccc3c2=O)c1`: the activation was -2.27%.

In the case of `COc1ccc(-c2noc(CCC(=O)N3CCN(c4cccc(C)c4)CC3)n2)cc1`, the activation is -0.53%.

With `CCOC(=O)C1CCN(C(=O)C(C)(C)NC(=O)Nc2ccc(F)c(F)c2)CC1`, the activation was -0.52%.

As to `Cc1c(C(C)c2ccccc2O)[nH]c2ccccc12` (centres undefined), the activation is 5.82% (active).

As for `CCOc1ccc(NC(=O)C2CCCN(C(=O)Nc3ccccc3)C2)cc1` (centres undefined), the activation was -0.89%.

As to `CCOC(=O)[C@]12CCCC=C1N(Cc1ccc(OC)cc1)C(=O)[C@@H]2CC(=O)NCc1cccs1`, the activation is -0.39%.

On to `Cc1cccc(C2c3[nH]c4ccccc4c3CCN2C(=O)c2cc(-c3cccn3C)n[nH]2)n1` (centres undefined), for which the activation was 1.83%.

Consider `CCc1ccc2[nH]c(=O)c(Cc3ccccc3)c(O)c2c1`, for which the activation is 0.62%.

Consider `COc1ccccc1N1CCC(N2CCN(CC(C)(C)C)C(CCO)C2)CC1` (centres undefined), for which the activation was -0.72%.

Consider `Cc1ccccc1NC(=O)C1CCN(c2ncccn2)CC1`, for which the activation is 0.03%.

On to `CCc1cc2c(=O)c(-c3ccon3)c(N)oc2cc1OC`, for which the activation is 7.31% (active).

Turning to `CC(=O)n1c(C=Nc2ccccc2)c(O)c2ccccc21`, the activation is 7.8% (active).
